Assay results reported in PubChem BioAssay AID686979 (National Center for Advancing Translational Sciences (NCATS), 2013).
In all, about 420,000 compounds went through this assay and about 50,000 (12%) were called active. Another 26% or so got no clear call; they are omitted. Calls come from the whole dose curve; as a rule, active = well fitted inhibition curve with a large enough effect; inconclusive = small, poorly fitted or top-dose-only effect; inactive = flat fitted curve, though single readings scatter. The full list was thinned out, with actives kept by preference. Where a SMILES comes first, the peptide text is derived from it. The star is where a group is joined. Bz = O=C(c1ccccc1)*

Test: qHTS for Inhibitors of human tyrosyl-DNA phosphodiesterase 1 (TDP1): qHTS in cells in presence of CPT; note: nearly all actives have a fitted effect of over 55% in size
Conditions: chicken DT40 Tdp1-/-;hTDP1 cells + 20 nM CPT, ATP luminescence, 48 h; series mostly up to 46.2 µM; activity change, negative = growth inhibition: at the top concentration
Procedure, shortened: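 Cell growth measured by CellTiter-Glo luminescence after a minimum 48 h, 37 C compound exposure with 20 nM CPT in Tdp1-knockout DT40 cells stably expressing hTDP1, seeded 400/well; qHTS titration format.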
% is set by controls: 0 for no effect and ±100 for the full control effect; potency is the fitted concentration of half-maximal effect.

Row | SMILES | activity change, negative = growth inhibition | Potency
1 | CCc1ccc(NC(=O)Cn2ncn3c(cc4ccccc43)c2=O)cc1 | -23.6% (inactive) | 
2 | CN1CN(C)c2ccc([N+](=O)[O-])c3cccc1c23 | 0.252% (inactive) | 
3 | COC(=O)[C@@]12C[C@@H](CC(=O)N3CCC(c4ccccc4)CC3)C(=O)N(Cc3ccccc3)C1=CCC(C)(C)C2 |  | 18.4 µM (active)
4 | Cc1c(CCC(=O)O)c(=O)oc2cc(OCc3ccc(Br)cc3)ccc12 | -1.89% (inactive) | 
5 | O=C(CSc1cccc2cccnc12)N/N=C/c1cccnc1 |  | 23.1 µM (active)
6 | CC(C)NC(=O)N1Cc2cc(C(=O)NCC(F)(F)F)nc(-c3cccc(-c4cc5ccccc5o4)c3)c2[C@@H]1CCO |  | 18.4 µM (active)
7 | Cc1c(Cl)cccc1NC(=O)C1CCCN(C(=O)c2cnn(-c3ccccc3)c2-n2cccc2)C1 (centres undefined) |  | 23.1 µM (active)
8 | COc1ccc(C(=O)C2CCCN(Cc3cccn3-c3ccccn3)C2)c(C)c1 (centres undefined) |  | 20.6 µM (active)
9 | COc1ccc(-c2nn(CC(=O)NC3CCCC3)c3c2cnc2ccc(F)cc23)cc1 | -6.97% (inactive) | 
10 | CCOc1ccc(CC(=O)NCCS(=O)(=O)N2CCN(c3ccccc3)CC2)cc1 | -20.6% (inactive) | 
11 | Cc1ccc(OCC(=O)Nc2ccc(S(=O)(=O)Nc3ccccn3)cc2)cc1 | -5.79% (inactive) | 
12 | CCCn1nnnc1NCc1ccc(CC)cc1 | -1.3% (inactive) | 
13 | O=C(NNc1c2ccccc2nc2ccccc12)c1cc2ccccc2cc1O |  | 23.1 µM (active)
14 | CC/C(=N\NC(=O)c1c(C)nc2ccccn12)c1ccc(Cl)cc1 | -18.7% (inactive) | 
15 | Cn1c(SCC(=O)Nc2nccs2)nnc1-c1cccnc1 | -11.3% (inactive) | 
16 | CCOc1ccc(C(CC(=O)O)NC(=O)C23CC4CC(CC(C4)C2)C3)cc1OC (centres undefined) | -3.54% (inactive) | 
17 | O=c1[nH]n2c(=O)c3c([nH]c2c1N=Nc1ccccc1)CCC3 | 13.8% (inactive) | 
18 | Cn1c(=O)n(C)c2cc(C(=O)Nc3ccc(Br)cc3)ccc21 | -17.5% (inactive) | 
19 | COc1ccc(CC(=O)Nc2ccc3c(c2)CCC3)cc1S(=O)(=O)N1CCOCC1 | -14.9% (inactive) | 
20 | Cc1ccc(OCC(=O)Nc2ccc(OCc3cc(=O)n4c(C)csc4n3)cc2)cc1C | 2.52% (inactive) | 
21 | Cc1ccc2nc(Nc3ccccc3O)nc(-c3ccccc3)c2c1 | -22.7% (inactive) | 
22 | Cc1ccc(NS(=O)(=O)c2cccs2)cc1S(=O)(=O)N1CCCCCC1 | -19.3% (inactive) | 
23 | CC(=O)c1ccc(Cc2ncc(C(F)(F)F)cc2Cl)s1 | -6.15% (inactive) | 
24 | CCN(CCCNC(=O)c1c(C)oc2ncn(CC(C)C)c(=O)c12)Cc1ccccc1 | 0.204% (inactive) | 
25 | Nc1ccccc1/C=N\N=C/c1ccccc1N | 1.29% (inactive) | 
26 | Cc1ccccc1NC(=O)Cc1nc(COC(=O)c2cccnc2Cl)cs1 | -26.9% (inactive) | 

Row | SMILES | activity change, negative = growth inhibition | Potency
27 | CC(Sc1nnc(-c2cccs2)n1C1CC1)C(=O)NCC1CCCO1 (centres undefined) | -10.3% (inactive) | 
28 | CC(C)(C)c1ccc(/C=C2\SC(=O)N=C2N)cc1 | -3.83% (inactive) | 
29 | Cc1ccccc1S(=O)(=O)NC(=O)C1(C)CCN1C(=O)Cc1ccc(Cl)cc1Cl (centres undefined) | -20.6% (inactive) | 
30 | O=S1(=O)CCC(NC(=S)SCc2ccccc2Br)C1 (centres undefined) |  | 8.2 µM (active)
31 | CC1CCC(NC(=O)C2c3ccccc3C(=O)N2Cc2ccc3c(c2)OCO3)CC1 (centres undefined) | 6.63% (inactive) | 
32 | Cc1noc(C)c1NC(=O)Nc1cccc2c1O[C@H](CN(C)S(=O)(=O)c1c(C)noc1C)[C@@H](C)CN([C@H](C)CO)C2=O | 13.3% (inactive) | 
33 | CCC1([N+](=O)[O-])COC(c2ccc(C)cc2)OC1 (centres undefined) | -10.3% (inactive) | 
34 | COc1ccc(CCOC2OC(CO)C(OC(=O)/C=C/c3ccc(O)c(OC)c3)C(O[C@H]3O[C@@H](C)[C@H](O)[C@@H](O)[C@H]3O)C2O)cc1O (some centres undefined) | 8.7% (inactive) | 
35 | CC(=O)c1ccc(NC(=O)C2CCN(S(=O)(=O)c3c(C)noc3/C=C/c3ccc(C)cc3)CC2)cc1 | -24.3% (inactive) | 
36 | CCN(C(=O)COC(=O)Cc1c(F)cccc1Cl)c1c(N)n(Cc2ccccc2)c(=O)[nH]c1=O | 1.95% (inactive) | 
37 | CC1=C/C(=N\OS(=O)(=O)c2ccccc2)C=CC1=O |  | 0.631 µM (active)
38 | Cc1nn2c(=O)cc(COC(=O)c3cccc(NC(=O)COc4ccccc4Cl)c3)nc2s1 | -1.04% (inactive) | 
39 | Cn1c(=O)c2c(nc(NCc3ccccc3)n2CC(N)=O)n(C)c1=O | -18% (inactive) | 
40 | COc1cc(OC)cc(C(=O)Nc2ccc(S(=O)(=O)Nc3cc(C)on3)cc2)c1 | -1.33% (inactive) | 
41 | CN1CCN(c2ccc(S(=O)(=O)N3CCCCC3)cc2NC(=O)Cc2ccccc2F)CC1 | -7.49% (inactive) | 
42 | CCCn1c(N)c(C(=O)CSc2nnc(-c3cccnc3)n2-c2ccc(C)cc2C)c(=O)[nH]c1=O | -6.68% (inactive) | 
43 | CCOc1ccc(N/C=C/C(=O)c2ccccc2)cc1 | -25.2% (inactive) | 
44 | CCOC(=O)c1cccc(NC(=O)CN2C(=O)C3CC=CCC3C2=O)c1 (centres undefined) | -1.71% (inactive) | 
45 | O=C(NC1=CC(=O)c2ccccc2C1=O)c1ccccc1 |  | 0.651 µM (active)
46 | CCCN(CCC)c1c([N+](=O)[O-])c(=O)oc2ccccc12 | 28.2% (inactive) | 
47 | Cc1[nH]c2c(C(=O)NCC3Cc4cccc(-c5cccnc5)c4O3)cccc2c1C (centres undefined) | -3.45% [at 9.04 µM] (inactive) | 
48 | CN1C(=O)/C(=C/c2ccc(C(=O)NC3CCCC3)cc2)Oc2ccccc21 |  | 13 µM (active)
49 | CCn1cc(CN2CCC(C(=O)Nc3cccc(-c4cccc(Cl)c4)c3)CC2)c(C)n1 |  | 13 µM (active)
50 | CCOC(=O)C(Cc1ccc(N)cc1)N1C(=O)c2ccccc2C1=O (centres undefined) | -20.1% (inactive) | 
51 | O=C(Nc1cccc(-c2nc3ccccc3[nH]2)c1)c1ccc(C(=O)Nc2cccc(-c3nc4ccccc4[nH]3)c2)cc1 |  | 18.4 µM (active)
52 | Cc1ccc(/C=N/NC(=O)CSc2nc3ccccc3o2)cc1 |  | 18.4 µM (active)

Row | SMILES | activity change, negative = growth inhibition | Potency
53 | O=S(=O)(Cc1nnnn1-c1ccc(Br)cc1)c1ccc(F)cc1 | -16.3% (inactive) | 
54 | CC(CN1CCC(n2nccc2NC(=O)C2CCCC2)CC1)c1ccccc1 (centres undefined) | 7.53% (inactive) | 
55 | CCOC(=O)c1nc(C)n(-c2ccc(Cl)cc2Cl)n1 | -13% (inactive) | 
56 | CC(C)CNS(=O)(=O)c1ccc(C(=O)Nc2ccc3c(c2)OCO3)cc1 | 9.38% (inactive) | 
57 | COc1ccc(/C=N/Nc2nc3ccccc3o2)cc1OC | 2.57% (inactive) | 
58 | NC(=S)N/N=C/c1ccc([N+](=O)[O-])cc1 | -18.6% (inactive) | 
59 | O=C(Nc1cccc(S(=O)(=O)N2CCCCC2)c1)c1ccc2c(c1)OCO2 |  | 25.9 µM (active)
60 | CCCCOc1ccc(C(=O)NN2CCN(C)CC2)cc1 | -8.94% (inactive) | 
61 | O=C(Nc1ccnn1C1CCN(Cc2cccc(OCCO)c2)CC1)C1CCCC1 | 3.27% (inactive) | 
62 | O=C(CCN1C(=O)C2C3CCC(C3)C2C1=O)Nc1ccc(Cl)cc1Cl (centres undefined) | 1.93% (inactive) | 
63 | C[C@@H]1CN([C@@H](C)CO)S(=O)(=O)c2ccc(-c3ccc(C(=O)N(C)C)cc3)cc2O[C@@H]1CN(C)Cc1ccccc1C(=O)O | 9.29% (inactive) | 
64 | O=C(c1ccc(F)cc1)C1CCN(Cc2cn[nH]c2-c2ccccc2)CC1 | -2.03% (inactive) | 
65 | COc1ccc(CCNC(=O)CCn2c(=O)oc3ccccc32)cc1OC | -8.19% (inactive) | 
66 | CN(C(=O)c1ccc2c(c1)N(Cc1cccc(Cl)c1)C(=O)c1ccccc1S2=O)C1CCCCC1 (centres undefined) |  | 18.4 µM (active)
67 | Cc1cc(N2CCN(C)CC2)nc2ccc(NC(=S)N3CCOCC3)cc12 | 9.63% (inactive) | 
68 | COc1ccc(-c2csc(NC3OC(=O)c4ccccc43)n2)cc1 (centres undefined) |  | 11.6 µM (active)
69 | Cc1ccccc1Cn1c(=O)[nH]c2ccccc21 | -15.8% (inactive) | 
70 | O=C(NCC(=O)N1CCCCCCC1)c1ccccc1Cl | -3.35% (inactive) | 
71 | O=C(Nc1ccc(S(=O)(=O)N2CCCCC2)cc1)C1CC(=O)N(c2ccc(F)cc2)C1 (centres undefined) | -7.16% (inactive) | 
72 | N#Cc1c(N)sc2c1CCN(C(=O)OCc1ccccc1)C2 | -15.3% (inactive) | 
73 | COc1ccc(C(=O)COC(=O)c2c(C)noc2C)cc1Cl | -17.5% (inactive) | 
74 | CC(=O)NC(Cc1c[nH]c2ccccc12)C(=O)NCCc1ccccc1 (centres undefined) | -18.1% (inactive) | 
75 | O=C(NCc1ccccc1)c1ccc2c(c1)nc1n2CCCCC1 | -4.9% (inactive) | 
76 | COc1ccc(C)cc1Nc1nc(-c2c(C)[nH]c3ccccc23)cs1 | -20.2% (inactive) | 
77 | Cc1nnc(SCC(=O)N2CCOCC2)[nH]c1=O | 24% (inactive) | 
78 | CCCc1nnc(SCC(=O)N2C(C)CCCC2C)n1CC (centres undefined) | 4.32% (inactive) | 

Row | SMILES | activity change, negative = growth inhibition | Potency
79 | O=C(NCc1ccccc1)[C@@H]1CSC2c3ccccc3C(=O)N21 (some centres undefined) | -16.3% (inactive) | 
80 | COc1ccc(C(=O)Oc2ccc(-c3nnco3)cc2)cc1S(=O)(=O)N1CCOCC1 | -12.2% (inactive) | 
81 | CSC1=NC2(C)CCCCC2C12C=CC(=O)C=C2 (centres undefined) | -2.58% (inactive) | 
82 | O=C(COC(=O)c1cc[n+]([O-])cc1)Nc1ccc(Cl)c(C(F)(F)F)c1 | -26% (inactive) | 
83 | O=C(OCC(=O)N1CCCC1)c1ccc(Cl)nc1 | -5.05% (inactive) | 
84 | CC1CCCCN1CC(=O)NCc1ccc2c(c1)OCO2 (centres undefined) | -6.16% (inactive) | 
85 | Cc1nc(NC(=O)c2ccc3c(c2)OCCO3)ccc1Br | -15.7% (inactive) | 
86 | O=C(Nc1ncccc1O)c1ccc(S(=O)(=O)N2CCCC2)cc1 |  | 14.6 µM (active)
87 | C=CCc1ccc(OCC(O)CN2CCN(Cc3ccccc3)CC2)c(OC)c1 (centres undefined) | -24.3% (inactive) | 
88 | CC(=O)N1C(=O)/C(=C2\SC(=S)N(NC(=O)c3ccc(O)cc3)C2=O)c2ccccc21 | -9.38% (inactive) | 
89 | CN(C)S(=O)(=O)c1ccc(NC(=O)COC(=O)c2n[nH]c3ccccc23)cc1 |  | 14.6 µM (active)
90 | Cc1oc2c(F)c(F)c(F)c(F)c2c1S(=O)(=O)Nc1cccc(C(F)(F)F)c1 |  | 11.6 µM (active)
91 | N#CCc1ccc(OC(=O)c2cccnc2)cc1 | -0.983% (inactive) | 
92 | O=C(CN1CCC(NC(=O)C2CC2)CC1)Nc1ccccc1[N+](=O)[O-] | -6.93% (inactive) | 
93 | O=C(NC(Cc1ccccc1)C(=O)N1CCCC1C(=O)O)c1ccccc1 (stereo not drawn) (Bz-Phe-Pro-OH; configuration not given here) | 9.2% (inactive) | 
94 | CCN(CC)C(=O)[C@H]1CC(CC(=O)NCc2ccco2)C(=O)N2CCc3c([nH]c4ccccc34)[C@]12C (some centres undefined) | -24.8% (inactive) | 
95 | CC(=O)Nc1ccc(S(=O)(=O)Nc2cccc(NC(=O)C(C)(C)C)c2)cc1 | -20.3% (inactive) | 
96 | O=C(Nc1ccccc1)c1nnsc1S(=O)(=O)c1ccc(Cl)cc1 |  | 4.61 µM (active)
97 | CC(Oc1cccc(NC(=O)c2cccs2)c1)C(=O)c1ccccc1 (centres undefined) | -1.98% (inactive) | 
98 | Cc1ccc(S(=O)(=O)/N=C2\C=C(NS(=O)(=O)c3ccc(C)cc3)C(=O)c3ccccc32)cc1 |  | 23.1 µM (active)
99 | COc1ccc(C(=O)COC(=O)Cn2cnc3c2c(=O)n(C)c(=O)n3C)c(OC)c1 | 11.2% (inactive) | 
100 | O=C(O)C1CCCN1S(=O)(=O)c1ccc(Br)cc1 (centres undefined) | 6.77% (inactive) | 
101 | O=C(Nc1ccccc1)/C(=C/c1ccc([N+](=O)[O-])cc1)NC(=O)c1ccccc1 | -17.8% (inactive) | 
102 | CCN(CC(=O)N1CCCC1)S(=O)(=O)c1ccc(F)cc1 | -1.44% (inactive) | 
103 | C[C@@H]1CN(Cc2ccc3c(c2)CN(Cc2ccc(Oc4ncccn4)cc2)CCO3)C[C@H](C)O1 | -11.8% [at 9.04 µM] (inactive) | 
104 | c1ccc2cc(CCCc3cc4ccccc4cn3)ncc2c1 | -26.5% (inactive) | 
